According to PubChem BioAssay (NCATS):
Inconclusive results are not listed. Active and inactive are the calls of the source. Calls follow the shape of the dose curve; as a rule, active = well fitted curve in the direction sought with a large enough effect; inconclusive = small, poorly fitted or top-dose-only effect, or another doubt; inactive = no such curve, though single readings can be large; an effect the other way counts as inactive or inconclusive.

Tests used:
[1] = test system: NIH3T3; assay: qHTS assay to identify novel small-molecules to repurpose for Merkel cell carcinoma treatment (AID 1296009); settings: MCC and control cell lines, CellTiter-Glo viability, 72 h; at 44.8 µM (top of the series) unless noted; also: nearly all actives have a fitted effect of over 60% in size
Outline: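 72 hr, 37 degree celsius; NPC 8-pt / MIPE 11-pt dose response; compound pinned in DMSO; CellTiter-Glo, 10 min RT, luminescence; normalized to no-cell and DMSO controls.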

[2] = test system: C33A; assay: Primary qHTS to identify gynecologic anti-cancer compounds using libraries of approved drugs and bioactive compounds (AID 1345084); settings: Gynecologic cancer cell panel viability, ATPlite luminescence, 48 h; series mostly up to 57.5 µM; also: % is scaled to controls: 0 for no effect and ±100 for the full control effect; nearly all actives have a fitted effect of over 55% in size
Outline: (§1)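 48 h compound exposure at 37 C, 5% CO2; five-point qHTS. ATPlite luminescence readout of cell ATP.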

[3] = test system: CASKI; assay: as above; settings: Gynecologic cancer cell panel viability, ATPlite luminescence, 48 h; series mostly up to 57.5 µM
Outline: as §1

[4] = test system: Es-2; assay: as above; settings: Gynecologic cancer cell panel viability, ATPlite luminescence, 48 h; series mostly up to 57.5 µM
Outline: as §1

[5] = test system: HeLa; assay: as above; settings: Gynecologic cancer cell panel viability, ATPlite luminescence, 48 h; series mostly up to 57.5 µM
Outline: as §1

[6] = test system: Hek293T; assay: as above; settings: Gynecologic cancer cell panel viability, ATPlite luminescence, 48 h, control line for the selectivity index; series mostly up to 57.5 µM
Outline: as §1

[7] = test system: JEG-3; assay: as above; settings: Gynecologic cancer cell panel viability, ATPlite luminescence, 48 h; series mostly up to 57.5 µM
Outline: as §1

[8] = test system: OV90; assay: as above; settings: Gynecologic cancer cell panel viability, ATPlite luminescence, 48 h; series mostly up to 57.5 µM
Outline: as §1

[9] = test system: PA-1; assay: as above; settings: Gynecologic cancer cell panel viability, ATPlite luminescence, 48 h; series mostly up to 57.5 µM
Outline: as §1

[10] = test system: SKOV3; assay: as above; settings: Gynecologic cancer cell panel viability, ATPlite luminescence, 48 h; series mostly up to 57.5 µM
Outline: as §1

[11] = test system: Tov-21-G; assay: as above; settings: Gynecologic cancer cell panel viability, ATPlite luminescence, 48 h; series mostly up to 57.5 µM
Outline: as §1

[12] = test system: Tov112D; assay: as above; settings: Gynecologic cancer cell panel viability, ATPlite luminescence, 48 h; series mostly up to 57.5 µM
Outline: as §1

[13] = test system: CAOV3; assay: as above; settings: Gynecologic cancer cell panel viability, ATPlite luminescence, 48 h; series mostly up to 57.5 µM
Outline: as §1

COC1C=C([C@@H]2CC=C3[C@@]4(C)C(CC[C@]32C)[C@@]2(C)C=CC(=O)C(C)(C)C2C[C@H]4OC(C)=O)C(=O)O1 (stereo not given in full)
inactive: outcome [1] inactive [at 17.4 µM] | Potency [2] | Potency [3] | Potency [4] | Potency [5] | Potency [6] | Potency [7] | Potency [8] | Potency [9] | Potency [10] | Potency [11] | Potency [12]

COc1ccc([C@@H]2N[C@H](C(=O)O)Cc3c2[nH]c2ccccc32)cc1CN1CCN(c2ccccc2F)CC1
inactive: outcome [1] | Potency [2] | Potency [3] | Potency [4] | Potency [5] | Potency [6] | Potency [7] | Potency [8] | Potency [9] | Potency [10] | Potency [11] | Potency [12]

C=C1CCC(OC(C)=O)C2(C)CC3(O)OC(=O)C(C)=C3CC12 (stereo not given)
inactive: Potency [2] | Potency [13] | Potency [3] | Potency [4] | Potency [5] | Potency [6] | Potency [7] | Potency [8] | Potency [9] | Potency [10] | Potency [11] | Potency [12]

CC1(C)CCCC2(C)C3=C(C(=O)OC3O)C(O)CC12 (stereo not given)
inactive: outcome [1] | Potency [2] | Potency [3] | Potency [4] | Potency [5] | Potency [6] | Potency [7] | Potency [8] | Potency [9] | Potency [11] | Potency [12]

C=CC1(C)CC2=CCC3C(C)(C(=O)O)CCCC3(C)C2CC1OC(C)=O (stereo not given)
inactive: outcome [1] | Potency [2] | Potency [3] | Potency [4] | Potency [5] | Potency [6] | Potency [7] | Potency [8] | Potency [9] | Potency [10] | Potency [11] | Potency [12]

COC1(CC(C)C)NC(=O)C(O)(Cc2ccccc2)NC1=O (stereo not given)
inactive: outcome [1] | Potency [2] | Potency [3] | Potency [4] | Potency [5] | Potency [6] | Potency [7] | Potency [8] | Potency [9] | Potency [10] | Potency [11] | Potency [12]

CC(C#N)C(C)O[C@@H]1O[C@H](CO)[C@@H](O)[C@H](O)[C@H]1O (stereo not given in full)
inactive: outcome [1] | Potency [2] | Potency [3] | Potency [4] | Potency [5] | Potency [6] | Potency [7] | Potency [8] | Potency [9] | Potency [10] | Potency [11] | Potency [12]

CCN(c1cc(C#CCN2CCOCC2)cc(C(=O)NCc2c(C)cc(C)[nH]c2=O)c1C)C1CCC(N(C)CCOC)CC1 (stereo not given)
inactive: outcome [1] | Potency [2] | Potency [3] | Potency [4] | Potency [5] | Potency [6] | Potency [7] | Potency [8] | Potency [9] | Potency [10] | Potency [11] | Potency [12]

C=CC(C)(O)CC/C=C(\C)C(=O)OCC1OC(OC2CCC3(C)C(CCC4(C)C3CC=C3C5CC(C)(C)C(O)CC5(C(=O)O)CCC34C)C2(C)C)C(O)C(OC2OC(CO)C(O)C(OC3OC(CO)C(O)C(OC4OC(COC5OC(CO)C(O)C(O)C5O)C(O)C(O)C4O)C3O)C2O)C1O (stereo not given)
inactive: outcome [1] inactive [at 9.27 µM] | activity change, negative = cytotoxicity [2] 4.36% [at 6.55 µM] | activity change, negative = cytotoxicity [3] 11.9% [at 6.55 µM] | activity change, negative = cytotoxicity [4] 0.769% [at 6.55 µM] | activity change, negative = cytotoxicity [5] 3.26% [at 6.55 µM] | activity change, negative = cytotoxicity [6] 3.14% [at 6.55 µM] | activity change, negative = cytotoxicity [7] 7.76% [at 6.55 µM] | activity change, negative = cytotoxicity [8] 12.5% [at 6.55 µM] | activity change, negative = cytotoxicity [9] 15.1% [at 6.55 µM] | activity change, negative = cytotoxicity [10] 0.954% [at 6.55 µM] | activity change, negative = cytotoxicity [11] 2.74% [at 6.55 µM] | activity change, negative = cytotoxicity [12] -3.38% [at 6.55 µM]

C[C@@H]1O[C@@H](O[C@H]2[C@H](OC(=O)C34CCC5(C)C(=CCC6C7(C)CC(O)C(O[C@@H]8O[C@H](C(=O)O)[C@@H](O)[C@H](O)[C@H]8O)C(C)(C(=O)O)C7CCC65C)C3CC(C)(C)CC4O)O[C@H](C)[C@@H](O)[C@@H]2O)[C@H](O)[C@@H](O[C@@H]2OC[C@](O)(CO)[C@H]2O[C@@H]2O[C@H](CO)[C@@H](O)[C@H](O)[C@H]2O)[C@H]1O (stereo not given in full)
inactive: outcome [1] inactive [at 9.27 µM] | activity change, negative = cytotoxicity [2] -3.41% [at 6.55 µM] | activity change, negative = cytotoxicity [3] 3.56% [at 6.55 µM] | activity change, negative = cytotoxicity [4] -1.29% [at 6.55 µM] | activity change, negative = cytotoxicity [5] -4.39% [at 6.55 µM] | activity change, negative = cytotoxicity [6] 5.55% [at 6.55 µM] | activity change, negative = cytotoxicity [7] 16.4% [at 6.55 µM] | activity change, negative = cytotoxicity [8] -2.48% [at 6.55 µM] | activity change, negative = cytotoxicity [9] 9.01% [at 6.55 µM] | activity change, negative = cytotoxicity [10] 13.1% [at 6.55 µM] | activity change, negative = cytotoxicity [11] -3.03% [at 6.55 µM] | activity change, negative = cytotoxicity [12] 10.3% [at 6.55 µM]

COC(=O)C1=C[C@@H](O)[C@@H](O)[C@H](O[C@@H]2O[C@H](COC(=O)/C=C/c3ccccc3)[C@@H](O)[C@H](O)[C@H]2O)C1
inactive: outcome [1] inactive [at 17.4 µM] | Potency [2] | Potency [3] | Potency [4] | Potency [5] | Potency [6] | Potency [7] | Potency [8] | Potency [9] | Potency [10] | Potency [11] | Potency [12]

CC(=O)OC1C(O)CC(O[C@@H]2O[C@H](CO)[C@@H](O)[C@H](O)[C@H]2O)C2CCC3C(=O)OC(c4ccoc4)CC3(C)C21 (stereo not given in full)
inactive: outcome [1] inactive [at 17.4 µM] | Potency [2] | Potency [3] | Potency [4] | Potency [5] | Potency [6] | Potency [7] | Potency [8] | Potency [9] | Potency [10] | Potency [11] | Potency [12]

CCn1nnnc1NCc1ccc(C(C)C)cc1
inactive: outcome [1] | Potency [2] | Potency [3] | Potency [4] | Potency [5] | Potency [6] | Potency [7] | Potency [8] | Potency [9] | Potency [10] | Potency [11] | Potency [12]
